# Results published in the supplement of paper PMC9262897, “Low-cost anti-mycobacterial drug discovery using engineered E. coli” (Nature Communications, 2022).
# Where a name gives a salt, the structure may show the parent alone. ± gives the standard deviation of the averaged measurements.
# Tested on: E. coli TESEC Mtb Alr
# Experiment: growth (OD600 after 10 h); higher = more growth (less inhibition)
# Conditions: arabinose 10000 nM; compound 0.1 mM; raw OD600 reference: median of DMSO wells 0.264, cell-free background 0.041
# Procedure: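 TESEC Mtb Alr E. coli, or the Alr+ wild-type control, in 384-well plates with Prestwick library compounds at 0.1 mM and 1% DMSO, across arabinose induction levels of 1E3 to 1E7 nM. Growth is read as OD600 after 10 h at 37 °C in triplicate biological replicates.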
row,SMILES,growth
1,CCCCN(CCCC)CCC(O)c1cc2c(Cl)cc(Cl)cc2c2cc(C(F)(F)F)ccc12 (configuration not stated) [Halofantrine hydrochloride],0.31 ± 0.0059
2,CO[C@@H]1[C@@H](O[C@@H]2O[C@H](C)[C@@H](O[C@H]3C[C@@](C)(O)[C@@H](OC(=O)CC(C)C)[C@H](C)O3)[C@H](N(C)C)[C@H]2O)[C@@H](CC=O)C[C@@H](C)[C@@H](O)/C=C/C=C/C[C@@H](C)OC(=O)C[C@H]1OC(C)=O [Josamycin],0.0406 ± 0.00026
3,Cc1ccccc1C(OCCN(C)C)c1ccccc1 (configuration not stated) [Orphenadrine hydrochloride],0.266 ± 0.015
4,O=C(NCC1CCCCN1)c1cc(OCC(F)(F)F)ccc1OCC(F)(F)F (configuration not stated) [Flecainide acetate],0.276 ± 0.0049
5,C[C@]12CC[C@@H]3c4ccc(O)cc4C[C@@H](CCCCCCCCC[S+]([O-])CCCC(F)(F)C(F)(F)F)[C@H]3[C@@H]1CC[C@@H]2O (some centres not stated) [Fulvestrant],0.27 ± 0.009
6,CN1CCN(CC(=O)N2c3ccccc3C(=O)Nc3cccnc32)CC1 [Pirenzepine dihydrochloride],0.268 ± 0.013
7,CCCCC(=O)N(Cc1ccc(-c2ccccc2-c2nnn[nH]2)cc1)[C@H](C(=O)O)C(C)C [Valsartan],0.27 ± 0.0035
8,CCOc1ccccc1OCC1CNCCO1 (configuration not stated) [Viloxazine hydrochloride],0.273 ± 0.0049
9,Cc1nc2n(c(=O)c1CCN1CCC(c3noc4cc(F)ccc34)CC1)CCCC2 [Risperidone],0.269 ± 0.014
10,C=C1C(=O)O[C@H]2[C@H]1CC/C(C)=C/CC[C@@]1(C)O[C@@H]21 [Parthenolide],0.27 ± 0.0042
11,CC(C(O)c1ccc(O)cc1)N1CCC(Cc2ccccc2)CC1 (configuration not stated) [Ifenprodil tartrate],0.276 ± 0.0052
12,O=C(c1ccc(F)cc1)C1CCN(CCn2c(=O)[nH]c3ccccc3c2=O)CC1 [Ketanserin tartrate hydrate],0.27 ± 0.0047
13,COc1cc2nc(N(C)CCCNC(=O)C3CCCO3)nc(N)c2cc1OC (configuration not stated) [Alfuzosin hydrochloride],0.252 ± 0.0042
14,CN(C)C(=O)C(CCN1CCC(O)(c2ccc(Cl)cc2)CC1)(c1ccccc1)c1ccccc1 [Loperamide hydrochloride],0.0402 ± 0.00044
15,CNCCC=C1c2ccccc2C=Cc2ccccc21 [Norcyclobenzaprine],0.254 ± 0.014
16,O=S(=O)(O)c1cc(O)ccc1O [Ethamsylate],0.258 ± 0.0087

row,SMILES,growth
1,N[C@@H]1CONC1=O [D-cycloserine],0.0389 ± 0.00083
2,Clc1ccc(CO/N=C(\Cn2ccnc2)c2ccc(Cl)cc2Cl)c(Cl)c1 [Oxiconazole Nitrate],0.0625 ± 0.0013
3,COc1cc(NS(=O)(=O)c2ccc(N)cc2)ncn1 [Sulfamonomethoxine],0.173 ± 0.0027
4,C[C@@H]1NC(=O)NC1=O [Methylhydantoin-5-(L)],0.274 ± 0.005
5,Cn1c(=O)c2c(ncn2CC(=O)O)n(C)c1=O [Acefylline],0.253 ± 0.0048
6,CCC(=O)O[C@]1(C(=O)SCF)[C@H](C)C[C@H]2[C@@H]3C[C@H](F)C4=CC(=O)C=C[C@]4(C)[C@@]3(F)[C@@H](O)C[C@@]21C [Fluticasone propionate],0.274 ± 0.021
7,Cn1c(=O)c2c(ncn2CCO)n(C)c1=O [Etofylline],0.276 ± 0.016
8,CCOC(=O)[C@H](CCc1ccccc1)N[C@@H](C)C(=O)N1CCC[C@H]1C(=O)O [Enalapril maleate],0.25 ± 0.0032
9,CCC[C@@H]1C[C@@H](C(=O)N[C@@H]([C@H]2O[C@H](SC)[C@H](O)[C@@H](O)[C@H]2O)[C@@H](C)O)N(C)C1 [Lincomycin hydrochloride],0.086 ± 0.003
10,CC(C)(C)NC[C@H](O)COc1nsnc1N1CCOCC1 [Timolol maleate salt],0.252 ± 0.0061
11,CC(C)NCC(O)COc1ccc(COCCOC(C)C)cc1 (configuration not stated) [Bisoprolol fumarate],0.254 ± 0.01
12,c1ccc2c(CC3=NCCN3)cccc2c1 [Naphazoline hydrochloride],0.268 ± 0.0057
13,CC(=O)OCC(=O)[C@@]1(O)CC[C@H]2[C@@H]3CCC4=CC(=O)CC[C@]4(C)[C@@]3(F)[C@@H](O)C[C@@]21C [Fludrocortisone acetate],0.255 ± 0.012
14,O=P(O)(O)C(O)(Cn1ccnc1)P(=O)(O)O [Zoledronic acid hydrate],0.278 ± 0.0062
15,Cc1c(N(C)C)c(=O)n(-c2ccccc2)n1C [Amidopyrine],0.2721 ± 0.0006
16,C=C1/C(=C\C=C2/CCC[C@]3(C)[C@@H]([C@H](C)/C=C/[C@@H](O)C4CC4)CC[C@@H]23)C[C@@H](O)C[C@@H]1O [Calcipotriene],0.0544 ± 0.0042
